# Experimental data taken from PubChem BioAssay (EPA / NIEHS).
# Activity calls are given as the source filed them. How the source made its calls: active means hit-call score of the fitted dose curve at least 0.9, where 1 is the maximum; inactive means score below 0.9.
# Assay: APR_HepG2_MitoMembPot_1hr: Apredica 1-hour HepG2 Assay for Mitochondrial Membrane Potential (AID 2282675)
# Details: imaging, actives raise or lower the signal
# Method: APR_HepG2_1hr is a cell-based, multiplexed-readout assay that uses HepG2, a human liver cell line, with measurements taken at 1 hour after chemical dosing in a 384-well plate.APR_HepG2_MitoMembPot_1hr is one of 10 assay component(s) measured or calculated from the APR_HepG2_1hr assay. It is designed to make measurements of dye binding, a form of membrane potential reporter, as detected with fluorescence intensity signals by HCS Fluorescent Imaging technology.Data from the assay component APR_HepG2_MitoMembPot_1hr was analyzed into 1 assay endpoint. This assay endpoint, APR_HepG2_MitoMembPot_1hr, was analyzed with bidirectional fitting relative to DMSO as the negative control and baseline of activity. Using a type of membrane potential reporter, gain or loss-of-signal activity can be used to understand changes in the signaling. Furthermore, this assay endpoint can be referred to as a primary readout, because this assay has produced multiple assay endpoints where this one serves a signaling function. To generalize the intended target to other relatable targets, this assay endpoint is annotated to the cell morphology intended target family, where the subfamily is organelle conformation.
# Cells were treated with dimethyl sulfoxide (DMSO) as a solvent control at a final concentration of 0.5% v/v or with compounds in DMSO with a resulting final DMSO concentration of 0.5% v/v. Compound treatment was done at concentrations of 0.39, 0.78, 1.56, 3.12, 6.24, 12.5, 25, 50, 100, and 200 uM in duplicate on each plate. Cells were treated with compounds for 1, 24, or 72 hr. Carbonyl […] m-chloro-phenylhydrazone (CCCP) and taxol were used as positive controls for mitochondrial function and cytoskeletal stability, respectively; DMSO served as the negative control for this experiment. Cells were fixed by the direct addition of 50 uL formaldehyde in Hank's Balanced Salt Solution (HBSS) to a final concentration of 3.7%. After incubation in the fixation medium for 30 min at room temperature (293-298 K), cells were rinsed twice with HBSS and treated with cell permeabilization buffer (16 uL of 0.5% Triton X-100) for 10 min at room temperature (293-298 K) before labeling. For mitochondrial membrane potential and mitochondrial measurements, pre-fixed cells were incubated with 50 uL of MitoTracker Red CMXRos (Invitrogen) at a concentration of 250 nM for 30 min before fixation. In the remaining cases, post-fixed cells were labeled by incubation with a multiplexed mixture of primary antibodies in HBSS for 60 min at room temperature (293-298 K) to detect immunoreactivity of c-Jun (1:500), phospho-histone H3 (1:100), phospho-histone H2A.x (1:200), p53 (1:400), alpha-tubulin (1:200) and Hoechst 33342 (2 ug/mL). Cells were labeled for multiplexed imaging on two separate plates: a) Hoechst 33342, MitoTracker Red, phospho-histone H3, and alpha-tubulin, and b) Hoechst 33342, phospho-histone H2A.x, and c-Jun. A final rinse with HBSS (50 uL) was performed before analysis. The primary and secondary antibodies for the proteins were phospho-histone H3 (rabbit anti-phospho-histone H3 and FITC-donkey anti-rabbit IgG), phospho-histone H2A.x (mouse anti-phospho-histone H2A.x and FITC-donkey anti-mouse IgG), c-Jun (rabbit anti-phospho-c-Jun and Cy3-donkey anti-rabbit IgG), p53 (sheep anti-p53 and Cy5-donkey anti-sheep IgG), alpha-tubulin (mouse anti-alpha-tubulin and Cy5-donkey anti-mouse IgG). These antibodies are available as the CellCiphr HepG2 assay kit (Millipore).Digital images of each well were captured using a Cellomics ArrayScan VTI (Thermo Scientific Cellomics) (0.8 NA objective, 0.63x optical coupler, and XF-93 filter set) at 20x magnification. The images were acquired using the autofocus feature of the ArrayScan instrument, which entails the following steps. First, the camera focuses on channel 1 (Hoechst 33342), where nuclei are identified. Second, a Z offset of 1 um is used for capturing mitochondria (MitoTracker Red). […]
Compound,outcome,AC50
COC(=O)c1cccc(C)c1S(=O)(=O)NC(=O)Nc1nc(OCC(F)(F)F)nc(N(C)C)n1,inactive,–
CCCCC(CC)CN1C(=O)C2C3C=CC(C3)C2C1=O (stereo not given),inactive,–
COC(=O)CSc1cc(N=c2sc(=O)n3n2CCCC3)c(F)cc1Cl,inactive,–
CCN(CC)C(=O)c1cccc(C)c1,inactive,–
O=C(O)C1(C(=O)Nc2ccc(Cl)cc2Cl)CC1,inactive,–
CCOC(=O)C(C)Oc1ccc(Oc2cnc3cc(Cl)ccc3n2)cc1 (stereo not given),inactive,–
CCCN(CCC)C(=O)SCC,inactive,–
CCNc1nc(N)nc(Cl)n1,inactive,–
CCC(C)OC(=O)N1CCCCC1CCO (stereo not given),inactive,–
CCOC(=O)COc1cc(-n2ncc(C(F)(F)F)c(C)c2=O)c(F)cc1Cl,inactive,–
CCCCOC(=O)C(C)Oc1ccc(Oc2ccc(C(F)(F)F)cn2)cc1 (stereo not given),inactive,–
CC(C)(c1ccc(O)cc1)c1ccc(O)cc1,inactive,–
c1ccc2[nH]c(-c3cscn3)nc2c1,inactive,–
CC1(C)C(C=C(Cl)Cl)C1C(=O)OCc1cccc(Oc2ccccc2)c1 (stereo not given),inactive,–
CC(C)(C)[C@@H](O)[C@@H](Cc1ccc(Cl)cc1)n1cncn1,inactive,–
CCN(Cc1c(F)cccc1Cl)c1c([N+](=O)[O-])cc(C(F)(F)F)cc1[N+](=O)[O-],inactive,–
CCCCOC(=O)[C@@H](C)Oc1ccc(Oc2ccc(C(F)(F)F)cn2)cc1,inactive,–
CCOC(=O)NCCOc1ccc(Oc2ccccc2)cc1,inactive,–
Cc1nn(C)c(Oc2ccccc2)c1C=NOCc1ccc(C(=O)OC(C)(C)C)cc1,inactive,–
O=C(Nc1ccc([N+](=O)[O-])cc1Cl)c1cc(Cl)ccc1O,–,1.94 µM (active)

Compound,outcome,AC50
CCCCC(CC)COC(=O)c1ccccc1C(=O)O (stereo not given),inactive,–
COc1nc(C)nc(NC(=O)NS(=O)(=O)c2ccccc2OCCCl)n1,inactive,–
OB(O)O,inactive,–
C#CCOC(=O)[C@@H](C)Oc1ccc(Oc2ncc(Cl)cc2F)cc1,inactive,–
CCCN(CCC)c1c([N+](=O)[O-])cc(C(F)(F)F)c(N)c1[N+](=O)[O-],inactive,–
COC(=O)c1ccc(CNS(C)(=O)=O)cc1S(=O)(=O)NC(=O)Nc1nc(OC)cc(OC)n1,inactive,–
COC(=O)c1ccccc1C(=O)O,inactive,–
COc1c(Cl)ccc(Cl)c1C(=O)O,inactive,–
CCSC(=O)N(CC(C)C)CC(C)C,inactive,–
N#CSCSc1nc2ccccc2s1,inactive,–
c1ccc(Nc2ccccc2)cc1,inactive,–
CCOC(=O)[C@H](C)Oc1ccc(Oc2nc3ccc(Cl)cc3o2)cc1,inactive,–
S=C([S-])NCCNC(=S)[S-].[Mn+2],inactive,–
CCCOC(=O)c1ccc(C(=O)OCCC)nc1,inactive,–
CCC(O)=C1C(=O)CC(C(=O)O)CC1=O (stereo not given),inactive,–
CN(C)C(=O)Nc1ccc(Cl)c(Cl)c1,inactive,–
C=CCOC(Cn1ccnc1)c1ccc(Cl)cc1Cl (stereo not given),inactive,–
CSC(=O)c1cccc2nnsc12,inactive,–
COC(=O)c1ccc(I)cc1S(=O)(=O)NC(=O)Nc1nc(C)nc(OC)n1,inactive,–
COC(=O)c1ccccc1S(=O)(=O)NC(=O)Nc1nc(OC(F)F)cc(OC(F)F)n1,inactive,–
